Assay outcomes (PubChem BioAssay)
MEKK2wt PB1 HTS = raises or lowers MEK5 binding to wildtype human MEKK2 PB1 domain | bead flow cytometry, Alexa488-MEK5 binding to MEKK2 WT; actives lie on both sides | binding response (% of control), % at 10 µM | 1.1% of 290,000 active | AID 1531; in the data active = binding response below about 67% or above about 130%
MEKK3 PB1 HTS = raises or lowers MEK5 binding to the human MEKK3 PB1 domain. Q99759. bead-based flow cytometry, Alexa488-MEK5 binding to MEKK3; actives lie on both sides; 0 = blocked by unlabeled MEK5, 100 = vehicle. binding response (% of control), % at 10 µM. 1.4% of 290,000 active. AID 1529;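 active = binding response more than 3 SD above or below the average of its plate-row segment, actives on both sides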;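 note: Alexa488 bead fluorescence after subtracting the streptavidin-only scavenger bead signal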
Target sequence (Q99759 whole entry, looked up, the tested form may be a part): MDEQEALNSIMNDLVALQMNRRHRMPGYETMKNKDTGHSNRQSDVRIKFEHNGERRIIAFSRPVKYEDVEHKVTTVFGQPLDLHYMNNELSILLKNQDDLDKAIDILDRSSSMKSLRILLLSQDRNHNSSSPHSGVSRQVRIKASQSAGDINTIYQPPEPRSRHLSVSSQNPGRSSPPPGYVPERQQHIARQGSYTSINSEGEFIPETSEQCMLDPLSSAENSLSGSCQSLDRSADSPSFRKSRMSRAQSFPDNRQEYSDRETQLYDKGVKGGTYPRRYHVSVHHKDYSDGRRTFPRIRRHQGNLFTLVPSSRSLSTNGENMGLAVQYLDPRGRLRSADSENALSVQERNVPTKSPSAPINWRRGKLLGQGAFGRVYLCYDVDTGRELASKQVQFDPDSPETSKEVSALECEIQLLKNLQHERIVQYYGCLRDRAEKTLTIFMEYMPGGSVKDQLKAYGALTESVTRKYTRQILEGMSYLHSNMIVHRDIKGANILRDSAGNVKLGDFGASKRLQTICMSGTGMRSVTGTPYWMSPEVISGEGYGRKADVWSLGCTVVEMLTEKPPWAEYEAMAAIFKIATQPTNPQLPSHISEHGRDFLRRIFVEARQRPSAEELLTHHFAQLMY
MEKK2mut PB1 HTS = signal of MEK5 binding to mutant human MEKK2 PB1 domain | percent response, % at 10 µM | 0.35% of 290,000 active | bead flow cytometry, Alexa488-MEK5 binding to MEKK2 mutant; in the data active = percent response above about 24%, passing the limit was not always enough
GRK2 inh = blocks RNA aptamer binding to human GRK2; bead flow cytometry, FAM-aptamer displacement from GRK2; P25098; AID 488847; inhibition of aptamer binding, % at 10 µM; 0.59% of 330,000 active;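 active = inhibition of aptamer binding above 40%, roughly 3 SD of noise, on plates passing a quality check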;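 note: median bead fluorescence of bound FAM aptamer so fluorescent compounds give negative values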
MEKK2wt confirm = raises or lowers MEK5 binding to wildtype human MEKK2, retest | shares compounds with MEKK3 PB1 HTS | bead flow cytometry, Alexa488-MEK5 binding to MEKK2 WT; actives lie on both sides | binding response (% of control), % at 10 µM | 2.4% of 5,900 active; in the data active = binding response below about 16% or above about 210%; inactive = in between
MEKK2mut-MEK5 = signal of MEK5 binding to mutant human MEKK2, retest | shares compounds with MEKK3 PB1 HTS | bead flow cytometry, Alexa488-MEK5 binding to MEKK2 mutant | percent response, % at 10 µM | 2% of 5,900 active | AID 1893; in the data active = percent response mostly above about 71%, no sharp cut-off; inactive = mostly below about 38%;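 note: higher means compound restores mutant binding toward wildtype level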
MEKK3 confirm = confirmation of inhibitors of MEK5 binding to human MEKK3. shares compounds with MEKK3 PB1 HTS. bead flow cytometry, Alexa488-MEK5 binding to MEKK3; stronger effect = lower value. binding response (% of control), % at 10 µM. 1.8% of 5,900 active;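 active = binding response below 72% of control, or above a set upper limit, though filed actives all read lower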;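 note: 100% = DMSO only wells and 0% = binding blocked by excess unlabeled MEK5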
GRK2 inh confirm = human GRK2 inhibition confirmation, cherry pick 1; shares compounds with GRK2 inh; bead-bound GRK2, FAM-aptamer displacement, flow cytometry; aptamer displacement, % at 10 µM; 4% of 2,000 active;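 active = aptamer displacement above 40%, near three times the noise of non-fluorescent compounds, on plates passing quality checks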;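 note: negative values mostly reflect intrinsic compound fluorescence rather than true enhancement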
Aptamer quench 1 = counter-screen for GRK2 aptamer inhibitors: fluorescent aptamer quenchers; shares compounds with GRK2 inh; Fluorescent RNA aptamer beads, quenching, flow cytometry; stronger effect = higher value; fluorescence change (kMESF span), kMESF (no concentration beside the values); 110 tested, under 10 active;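 active = compounds whose bead fluorescence drops by more than 37 kMESF across the dose range, marking them as dye quenchers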
Aptamer quench SP = aptamer fluorescence quenching in GRK2 counter-screen; fluorescence response (% of DMSO), % at 10 µM; shares compounds with GRK2 inh; 2,000 tested, under 10 active; Carboxyfluorescein RNA aptamer on beads, flow cytometry quenching; stronger effect = lower value;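 active = compounds that quench the bead-bound fluorescent RNA probe, cutting fluorescence to under half of the solvent control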;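 note: counterscreen run without GRK2 so only probe quenching by compound is measured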
GRK2 confirm 2 = human GRK2 inhibition confirmation, cherry pick 2; 360 tested, under 10 active; AID 504782; bead-bound GRK2, FAM-aptamer displacement, flow cytometry; shares compounds with GRK2 inh; inhibition of aptamer binding, % at 10 µM;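 active = inhibition of aptamer binding above 40%, about triple the noise seen with nonglowing compounds, on plates passing quality control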;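 note: negative values mostly come from compounds that fluoresce themselves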
FAM quench CP2 = quenches fluorescent RNA aptamer, GRK2 hit artifact | shares compounds with GRK2 inh | carboxyfluorescein RNA aptamer beads, flow cytometry quenching; stronger effect = lower value | fluorescence response vs DMSO, % at 10 µM | 360 tested, under 10 active | AID 588494;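 active = response vs DMSO under 50%, meaning signal dropped by over half, treated as fluorescence quencher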;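 note: labelled aptamer on streptavidin beads without GRK2 as a quench counter-screen; 100% = bead fluorescence of DMSO wells and lower means quenching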
FAM quench DR = counter-screen for GRK2 aptamer binding inhibitors: aptamer fluorescence quenching. 35 tested, under 10 active. shares compounds with GRK2 inh. Bead-bound FAM RNA aptamer fluorescence quenching, flow cytometry; stronger effect = lower value. fluorescence ratio to DMSO, % at 11.1 µM;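 active = compounds that dim the fluorescent label, raw bead signal shifting by over 33 units between lowest and highest dose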
An asterisk follows results filed as active; [ ] = another dose, or the depositor's remark. Sampled rows, rich in hits. Any-hit rate of the full collection: about 2.5%.

What do the screens show for `O=C1/C(=C\c2ccc(-c3ccccc3Cl)o2)SC(=S)N1CC1CCCO1` (stereo not drawn)?
MEKK2wt PB1 HTS: 35.0*[inhibitor]; MEKK3 PB1 HTS: 60.0*[inhibitor]; MEKK2mut PB1 HTS: -28.0; GRK2 inh: 51.0*; MEKK2wt confirm: 40.0; MEKK2mut-MEK5: -24.0; MEKK3 confirm: 82.0; GRK2 inh confirm: 36.5; Aptamer quench SP: 108.0

How did Nc1ccc2nc(-c3ccc(-c4nc5ccc(N)cc5[nH]4)cc3)[nH]c2c1 do in these assays?
MEKK2wt PB1 HTS: 65.0*[inhibitor]; MEKK3 PB1 HTS: 53.0*[inhibitor]; MEKK2mut PB1 HTS: -26.0; GRK2 inh: 85.0*; MEKK2wt confirm: 81.0; MEKK2mut-MEK5: -17.0; MEKK3 confirm: 71.0*; GRK2 inh confirm: -23.9; Aptamer quench SP: 101.4

Results for CCCCNC(=S)NCc1ccc2[nH]c3c(c2c1)CCCC3 ?
MEKK2wt PB1 HTS: 111.0; MEKK3 PB1 HTS: 120.0; MEKK2mut PB1 HTS: 17.0; GRK2 inh: 0.0

Results for CCCn1c(SCC(=O)Nc2cc(Cl)ccc2Cl)n[nH]c1=O ?
MEKK2wt PB1 HTS: 99.0; MEKK3 PB1 HTS: 103.0; MEKK2mut PB1 HTS: 0.0; GRK2 inh: 0.0

Results for COc1cccc(CC2(CO)CCCN(Cc3[nH]c4ccc(C)cc4c3C)C2)c1 (stereo not drawn) ?
MEKK2wt PB1 HTS: 157.0*; MEKK3 PB1 HTS: 105.0; MEKK2mut PB1 HTS: 46.0; GRK2 inh: 40.0; MEKK2wt confirm: 140.0; MEKK2mut-MEK5: 24.0; MEKK3 confirm: 103.0; GRK2 inh confirm: -9.6; Aptamer quench SP: 91.7

Results for COc1ccccc1NC(=O)NCCCl ?
MEKK2wt PB1 HTS: 1.0*[inhibitor]; MEKK3 PB1 HTS: 5.0*[inhibitor]; MEKK2mut PB1 HTS: -3.0; GRK2 inh: 60.0*; MEKK2wt confirm: 105.0; MEKK2mut-MEK5: 1.0; MEKK3 confirm: 104.0; GRK2 confirm 2: -31.3; FAM quench CP2: 98.0

What do the screens show for `CCOC(=O)C1=C(c2ccccc2)Nc2ncnn2C1c1ccc(OC)c(OC)c1OC` (stereo not drawn)?
MEKK2wt PB1 HTS: 93.0; MEKK3 PB1 HTS: 99.0; MEKK2mut PB1 HTS: -3.0; GRK2 inh: 0.0

Results for COc1ccc(C(=O)CNC2=NCCC2)cc1 ?
MEKK2wt PB1 HTS: 102.0; MEKK3 PB1 HTS: 102.0; MEKK2mut PB1 HTS: 3.0; GRK2 inh: 0.0

How did COC(=O)c1ccccc1NC(=O)CCS(=O)(=O)c1ccc(Br)s1 do in these assays?
MEKK2wt PB1 HTS: 100.0; MEKK3 PB1 HTS: 97.0; MEKK2mut PB1 HTS: 2.0; GRK2 inh: 3.0; GRK2 inh confirm: -0.3; Aptamer quench 1: 1.2; Aptamer quench SP: 102.6; FAM quench DR: 99.0

How did CCOC(=O)C(C(=O)OCC)c1cc(Br)c2noc3c2c1C(=O)c1ccccc1-3 do in these assays?
MEKK2wt PB1 HTS: 39.0*[inhibitor]; MEKK3 PB1 HTS: 64.0*[inhibitor]; MEKK2mut PB1 HTS: -14.0; GRK2 inh: 51.0*; MEKK2wt confirm: 44.0; MEKK2mut-MEK5: -25.0; MEKK3 confirm: 68.0*; GRK2 inh confirm: 11.1; Aptamer quench SP: 102.2

What do the screens show for `Cc1cc2ccccc2n1CCNC(=O)c1ccc(S(=O)(=O)N2CCCCC2)cc1`?
MEKK2wt PB1 HTS: 79.0; MEKK3 PB1 HTS: 82.0*[inhibitor]; MEKK2mut PB1 HTS: -7.0; GRK2 inh: 83.0*; MEKK2wt confirm: 80.0; MEKK2mut-MEK5: -3.0; MEKK3 confirm: 89.0; GRK2 inh confirm: 84.2*; Aptamer quench 1: 7.5; Aptamer quench SP: 71.6

Results for CN(C)c1cc[n+](CC(=O)c2ccc(Br)cc2)cc1 ?
MEKK2wt PB1 HTS: 91.0; MEKK3 PB1 HTS: 94.0; MEKK2mut PB1 HTS: -14.0; GRK2 inh: 0.0

How did Cc1cc2ccccc2n1CCNC(=O)C(C)Oc1ccccc1 (stereo not drawn) do in these assays?
MEKK2wt PB1 HTS: 64.0*[inhibitor]; MEKK3 PB1 HTS: 80.0*[inhibitor]; MEKK2mut PB1 HTS: -10.0; GRK2 inh: 85.0*; MEKK2wt confirm: 49.0; MEKK2mut-MEK5: -16.0; MEKK3 confirm: 82.0; GRK2 inh confirm: 27.7; Aptamer quench 1: -120; Aptamer quench SP: 97.2; FAM quench DR: 101.0

Results for CCC(=O)NCCc1nc2cc(NC(=O)Nc3ccccc3)ccc2n1C ?
MEKK2wt PB1 HTS: 105.0; MEKK3 PB1 HTS: 104.0; MEKK2mut PB1 HTS: 5.0; GRK2 inh: 6.0; GRK2 inh confirm: -10.0; Aptamer quench SP: 95.9

What do the screens show for `O=[N+]([O-])c1cc(/C=N/Nc2nc3ccccc3[nH]2)c(O)cc1O`?
MEKK2wt PB1 HTS: 104.0; MEKK3 PB1 HTS: 132.0*; MEKK2mut PB1 HTS: 0.0; GRK2 inh: 45.0*; MEKK2wt confirm: 98.0; MEKK2mut-MEK5: 2.0; MEKK3 confirm: 103.0; GRK2 inh confirm: 5.1; Aptamer quench SP: 111.5

What do the screens show for `CCC1CCCCN1C(=O)COC(=O)CSc1ccc(C(N)=O)cc1[N+](=O)[O-]` (stereo not drawn)?
GRK2 inh: 0.0

How did Cc1c(/C=N/NC(=O)c2ccc(O)cc2)c2ccccn2c1C(=O)c1ccc(F)cc1 do in these assays?
MEKK2wt PB1 HTS: 96.0; MEKK3 PB1 HTS: 99.0; MEKK2mut PB1 HTS: -2.0; GRK2 inh: 0.0

How did CC(NC(=O)C1CCCN(S(=O)(=O)N2CCOCC2)C1)c1ccccc1 (stereo not drawn) do in these assays?
MEKK2wt PB1 HTS: 100.0; MEKK3 PB1 HTS: 97.0; MEKK2mut PB1 HTS: -4.0; GRK2 inh: 2.0; GRK2 inh confirm: -1.1; Aptamer quench SP: 95.1

What do the screens show for `COc1ccc(NS(=O)(=O)c2cc(NC(=O)c3cc(F)c(F)c(F)c3F)ccc2N2CCCC2)cc1`?
MEKK2wt PB1 HTS: 80.0; MEKK3 PB1 HTS: 84.0; MEKK2mut PB1 HTS: -26.0; GRK2 inh: 0.0

Results for Cc1ccccc1-c1cc(C(=O)NCc2cccs2)nn1CC1CC(c2cccc([N+](=O)[O-])c2)=NO1 (stereo not drawn) ?
GRK2 inh: 0.0; GRK2 inh confirm: -0.7; Aptamer quench SP: 110.7

What do the screens show for `Cc1ccccc1NC(=O)CCS(=O)(=O)c1ccc(Br)s1`?
MEKK2wt PB1 HTS: 101.0; MEKK3 PB1 HTS: 102.0; MEKK2mut PB1 HTS: 0.0; GRK2 inh: 67.0*; GRK2 inh confirm: 38.3; Aptamer quench 1: 11.5; Aptamer quench SP: 100.0; FAM quench DR: 95.0
